# Measured values reported in the supplement of paper PMC9694430.
# Assays:
# Assay in all cases: thermal shift delta Tm vs DMSO control; higher = stronger stabilization (binding)
# Details in all cases: 12.5 µM; protein concentration 2 µM
# LOC_OS01G57100-cb003 = test system: LOC_OS01G57100-cb003
# In short: (§1)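 Compounds dissolved in DMSO were added to purified rice kinase domain constructs, which had been expressed in E. coli, for differential scanning fluorimetry. Each well held 19.5 μl of 2 μM kinase in 100 mM potassium phosphate pH 7.5, 150 mM NaCl, 10% glycerol and 5 × SYPRO Orange. Fluorescence was followed from 25°C to 95°C at a rate of 0.05°C/s. Shifts in Boltzmann-fitted melting temperature are triplicate means relative to DMSO-only protein.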
# LOC_OS01G60330-cb001 = test system: LOC_OS01G60330-cb001
# In short: as §1
# LOC_OS01G60700-cb002 = test system: LOC_OS01G60700-cb002
# In short: as §1
# LOC_OS01G63280-cb003 = test system: LOC_OS01G63280-cb003
# In short: as §1
# LOC_OS01G67340-cb003 = test system: LOC_OS01G67340-cb003
# In short: as §1
# LOC_OS01G70970-cb002 = test system: LOC_OS01G70970-cb002
# In short: as §1
# LOC_OS02G07810-cb001 = test system: LOC_OS02G07810-cb001
# In short: as §1
# LOC_OS02G08530-cb003 = test system: LOC_OS02G08530-cb003
# In short: as §1
# LOC_OS02G14120-cb001 = test system: LOC_OS02G14120-cb001
# In short: as §1
# LOC_OS02G17970-cb001 = test system: LOC_OS02G17970-cb001
# In short: as §1
SMILES,thermal shift delta Tm (LOC_OS01G57100-cb003) [°C],thermal shift delta Tm (LOC_OS01G60330-cb001) [°C],thermal shift delta Tm (LOC_OS01G60700-cb002) [°C],thermal shift delta Tm (LOC_OS01G63280-cb003) [°C],thermal shift delta Tm (LOC_OS01G67340-cb003) [°C],thermal shift delta Tm (LOC_OS01G70970-cb002) [°C],thermal shift delta Tm (LOC_OS02G07810-cb001) [°C],thermal shift delta Tm (LOC_OS02G08530-cb003) [°C],thermal shift delta Tm (LOC_OS02G14120-cb001) [°C],thermal shift delta Tm (LOC_OS02G17970-cb001) [°C]
CC(C)n1ncnc1-c1cn2c(n1)-c1ccc(O[C@@H](C)C(N)=O)cc1OCC2,0.54,0.84,1.39,0.36,0.34,0.21,1.33,0.19,0.43,1.55
Cc1cc(Nc2ncnc3ccc(-c4ccc(CNCCS(C)(=O)=O)o4)cc23)ccc1Oc1ccn2ncnc2c1 [HER2-Inhibitor-1],2.52,0.97,1.31,1.08,0.71,0.3,0.98,2.32,2.21,1.79
CC1(C)OCCn2c1nc1c(N3CCOCC3)nc(-c3cnc(N)nc3)nc12,-0.05,5.04,0.81,-0.02,0.53,1.29,0.49,1.45,0.72,0.78
CC(C)(O)CC(=O)NCCn1ccc2ncnc(Nc3ccc(Oc4cccc(C(F)(F)F)c4)c(Cl)c3)c21,2.91,5.27,0.11,1.26,1.33,1.03,1.53,0.93,1.51,0.83
COc1cccc(-c2cc(=O)c3ccccc3o2)c1N,-0.23,0.99,0.39,-0.2,-0.8,0.32,0.94,0.37,-0.3,-0.31
NC(=O)c1ncn([C@@H]2O[C@H](CO)[C@@H](O)[C@H]2O)c1N [AICAR (Acadesine)],1.35,0.61,0.92,0.73,-0.25,0.13,1.21,0.52,0.21,0.71
CC[C@@H](N)CNc1ccnc(-c2cc(-c3cnn(C)c3)ccc2O)n1,0.71,0.32,-0.42,0.05,1.83,0.65,-0.8,2.73,4.11,0.54
CCOc1cc2ncc(C#N)c(Nc3ccc(F)c(Cl)c3)c2cc1NC(=O)/C=C/CN(C)C [Pelitinib (EKB-569)],2.45,0.74,0.94,-0.05,0.12,0.22,0.84,0.59,0.98,0.01
Cc1ccc(NC(=O)c2cccc(N(C)C)c2)cc1NC(=O)c1ccc(O)cc1,2.98,1.17,1.43,0.32,-0.19,0.28,1.54,1.03,0.45,0.95
O=S(=O)(c1cccc2c(I)cccc12)N1CCCNCC1,0.91,-0.01,0,0.2,0,0.35,0.33,0.35,0.9,0.24
COc1ccccc1-c1cc(Nc2cccc(CS(N)(=O)=O)c2)ncn1,2.72,0.45,1.21,0.28,0.81,0.41,0.75,1.15,1.66,1.02
Cn1c(Nc2ccc(C(F)(F)F)cc2)nc2cc(Oc3ccnc(-c4ncc(C(F)(F)F)[nH]4)c3)ccc21,4.82,16.6,0.58,24.5,1.4,1.63,3.92,0.26,0.77,2.38
CN1CCN(c2ccc(C(=O)Nc3n[nH]c4ccc(Cc5cc(F)cc(F)c5)cc34)c(NC3CCOCC3)c2)CC1 [Entrectinib (RXDX-101)],0.09,4.04,0.42,-0.06,0.57,1.01,0.27,3.95,5.28,0.09
Cc1c(NC(=O)OC[C@@H]2COCCN2)cn2ncnc(Nc3ccc4c(cnn4Cc4cccc(F)c4)c3)c12,0.24,1.47,1.55,0.59,-0.1,0.39,0.88,0.86,0.51,0.42
CNS(=O)(=O)Nc1nccc(Cc2c(C)c3ccc(Oc4ncccn4)cc3oc2=O)c1F,1.4,0.33,1.34,0.93,0.24,0.04,1.08,0.58,0.9,1.23
CNC(=O)c1cc(Oc2ccc(NC(=O)Nc3ccc(Cl)c(C(F)(F)F)c3)c(F)c2)ccn1 [Regorafenib (BAY 73-4506)],0.31,0.62,0.77,1.71,-0.62,0.36,0.73,0.93,-0.11,0.55
CC(=O)c1c(C)c2cnc(Nc3ccc(N4CCNCC4)cn3)nc2n(C2CCCC2)c1=O,-0.7,1.73,0.15,-0.12,1.56,0.58,-0.42,1.29,4.13,0.68
CC(C)(C)NC(=O)c1cncn1C1CCN(c2ccc(-c3nnc(C(F)(F)F)o3)cn2)CC1,-0.21,0.32,-0.26,-0.16,0.05,0.37,-1.16,0.52,0.95,-0.2
CC(C)(C)c1cc(NC(=O)Nc2ccc(-c3cn4c(n3)sc3cc(OCCN5CCOCC5)ccc34)cc2)no1 [Quizartinib (AC220)],0.35,0.35,1.08,0.09,0.36,0.3,0.96,1.36,0.28,1.06
CCNc1nc(Nc2cc(F)c(C(=O)N3CCOCC3)cc2OC)ncc1C(F)(F)F,0.61,1.21,0.71,0.15,0.32,0.73,-0.04,1.3,0.5,0.54
